Assay results from PubChem BioAssay (NCI).
The panel holds about 79,000 compounds, 15% with a hit somewhere; the sample as a whole holds those more often. Values without a mark were called inactive. Active and inactive are the calls of the source. No stated cut-off is given here; in the data, active means growth inhibition above about 70%; inactive means the rest.

Key:
[1] = NCI Yeast Anticancer Drug Screen. Data for the rad50 strain (AID 155);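 further: 0% = growth of vehicle-only cultures of the same strain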; details: S. cerevisiae rad50 strain growth inhibition, stronger effect = higher value
Outline: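 A DNA repair-deficient yeast mutant serves as the test organism; compound-induced growth inhibition is calculated against vehicle-treated cells.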

[2] = NCI Yeast Anticancer Drug Screen. Data for the mec2-1 strain (AID 157); details: S. cerevisiae mec2-1 strain, stronger effect = higher value
Outline: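 Each compound was tested on mec2-1 yeast, a strain altered in DNA damage repair or cell cycle control. Growth inhibition is reported relative to vehicle.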

[3] = NCI Yeast Anticancer Drug Screen. Data for the sgs1 mgt1 strain (AID 161);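 further: 0% = growth of cultures given vehicle only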; details: S. cerevisiae sgs1 mgt1 strain, stronger effect = higher value
Outline: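 Test agents were incubated with a DNA-repair-mutant yeast strain. Growth was then read and compared against vehicle-treated controls.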

[4] = NCI Yeast Anticancer Drug Screen. Data for the cln2 rad14 strain (AID 165);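 further: 0% = growth equal to vehicle treated cultures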; details: S. cerevisiae cln2 rad14 strain, stronger effect = higher value
Outline: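 Test compounds were added to cln2 rad14 yeast cultures; inhibition of growth was then determined by comparison with vehicle treatment.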

[5] = NCI Yeast Anticancer Drug Screen. Data for the bub3 strain (AID 167); details: S. cerevisiae bub3 mutant strain, stronger effect = higher value
Outline: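 Inhibition values come from growth of compound-treated mutant yeast normalised to vehicle-treated controls.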

[6] = NCI Yeast Anticancer Drug Screen. Data for the mlh1 rad18 strain (AID 175); details: S. cerevisiae mlh1 rad18 strain growth inhibition, stronger effect = higher value
Outline: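 Inhibition values reflect reduced growth of mutant yeast versus vehicle-treated controls following compound exposure; the mutations affect DNA damage repair.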

[7] = at 5.0 µM (retest, dose inferred, filed as 0.5)
[8] = at 50.0 µM (retest, dose inferred, filed as 5.0)

SMILES	growth inhibition [1, 7]	growth inhibition [1, 8]	growth inhibition ([1]; at 50.0 µM)	growth inhibition [2, 7]	growth inhibition [2, 8]	growth inhibition ([2]; at 50.0 µM)	growth inhibition [3, 7]	growth inhibition [3, 8]	growth inhibition ([3]; at 50.0 µM)	growth inhibition [4, 7]	growth inhibition [4, 8]	growth inhibition ([4]; at 50.0 µM)	growth inhibition [5, 7]	growth inhibition [5, 8]	growth inhibition ([5]; at 50.0 µM)	growth inhibition [6, 7]	growth inhibition [6, 8]	growth inhibition ([6]; at 50.0 µM)
CCCCCCC1CC2(Cl)C(Cl)=C(Cl)C1(Cl)C2(Cl)Cl (stereo not drawn)	32%	99% (active)	99.7% (active)	34%	100% (active)	99.8% (active)	53%	99% (active)	99.8% (active)	19%	99% (active)	99.6% (active)	20%	99% (active)	99.7% (active)	54%	99% (active)	99.5% (active)
CCOCCOC(=O)Cc1ccccc1	5%	42%	64.3%	2%	6%	98.3% (active)	-1%	6%	46.9%	4%	16%	55.6%	7%	12%	94% (active)	6%	19%	95.5% (active)
c1cc[c]([Sn]([c]2ccccc2)([c]2ccccc2)[c]2ccccc2)cc1	-2%	-3%	60.2%	-3%	1%	53.4%	0%	-2%	86.5% (active)	-1%	-4%	-20.4%	2%	2%	46%	1%	-4%	81.9% (active)
NC(=O)c1ccc(N)nc1	5%	30%	20.9%	-28%	-14%	-14%	-13%	3%	19.4%	10%	15%	4.4%	-12%	12%	11.2%	-10%	8%	7.75%
[Cl][Sn]([Cl])([c]1ccccc1)[c]1ccccc1.c1ccncc1.c1ccncc1	93% (active)	97% (active)	98% (active)	61%	99% (active)	99.1% (active)	94% (active)	99% (active)	99% (active)	71% (active)	98% (active)	98.8% (active)	92% (active)	98% (active)	97.9% (active)	95% (active)	96% (active)	98.7% (active)
CC1(C)N([O-])[N+](=O)C1(C)Br (stereo not drawn)	23%	15%	-2.45%	19%	13%	-10.3%	21%	24%	-20.2%	12%	24%	19.5%	19%	20%	5.55%	20%	15%	11.4%
